Measured values: publication PMC7862700, “An all-to-all approach to the identification of sequence-specific readers for epigenetic DNA modifications on cytosine”

Key:
Test in all cases: DAPPL (digital affinity profiling via proximity ligation, sequencing); 10 mM Tris-HCl pH 7.5, 50 mM NaCl, 1 mM DTT, 4% glycerol, room temperature, 30 min; GST-TFs on glutathione beads, 16-mer random dsDNA library, 0.1% formaldehyde crosslink after washing; high values mean tight binding
[1] = molecular target: T1, FLI1 (Homo sapiens, UniProt Q01543 1-452); conditions: protein: recombinant; tags: N-terminal GST; dsDNA, one strand shown
T1 sequence: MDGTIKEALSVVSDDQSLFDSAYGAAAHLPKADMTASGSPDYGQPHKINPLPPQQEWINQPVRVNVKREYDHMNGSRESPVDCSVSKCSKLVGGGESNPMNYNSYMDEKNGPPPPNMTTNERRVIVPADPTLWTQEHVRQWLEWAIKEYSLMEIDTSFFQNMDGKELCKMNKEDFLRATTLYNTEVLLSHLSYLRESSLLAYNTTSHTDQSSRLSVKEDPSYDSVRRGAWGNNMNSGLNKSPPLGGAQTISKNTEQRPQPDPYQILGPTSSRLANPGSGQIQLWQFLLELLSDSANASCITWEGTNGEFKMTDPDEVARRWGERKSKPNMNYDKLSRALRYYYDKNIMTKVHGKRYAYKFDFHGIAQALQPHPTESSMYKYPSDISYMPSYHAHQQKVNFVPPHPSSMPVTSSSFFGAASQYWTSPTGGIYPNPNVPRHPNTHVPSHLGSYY
Method in brief: (§1)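 Pools of DNA-barcoded human transcription factors, expressed in yeast as GST fusions on glutathione beads and combined with a tag-only sample, were incubated with 200 nmole of a 16-mer random double-stranded DNA library. Incubation took 30 min at room temperature in Tris/NaCl/DTT/glycerol buffer and was followed by washing, 0.1% formaldehyde crosslinking, proximity ligation (BsaI/T4 ligase, 1 h, 37 °C), PCR amplification and sequencing on an Illumina NextSeq500. Binding signal is the ratio of a hexamer's read frequency for a factor to its frequency for the tag-only sample.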

[2] = molecular target: T2, ELK1 (Homo sapiens, UniProt P19419 1-428); conditions: protein: recombinant; tags: N-terminal GST; dsDNA, one strand shown
T2 sequence: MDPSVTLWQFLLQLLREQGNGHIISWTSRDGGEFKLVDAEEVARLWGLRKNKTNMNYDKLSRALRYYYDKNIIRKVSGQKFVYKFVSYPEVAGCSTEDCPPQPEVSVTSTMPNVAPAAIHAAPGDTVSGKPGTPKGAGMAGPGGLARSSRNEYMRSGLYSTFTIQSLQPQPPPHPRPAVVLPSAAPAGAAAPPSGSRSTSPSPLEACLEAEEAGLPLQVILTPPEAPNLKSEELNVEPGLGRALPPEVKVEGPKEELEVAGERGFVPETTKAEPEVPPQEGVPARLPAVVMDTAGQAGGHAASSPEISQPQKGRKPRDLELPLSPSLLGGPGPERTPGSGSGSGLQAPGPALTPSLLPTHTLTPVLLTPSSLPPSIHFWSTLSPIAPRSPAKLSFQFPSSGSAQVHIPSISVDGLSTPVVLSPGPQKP
Method in brief: as §1

[3] = molecular target: T3, GABPA (Homo sapiens, UniProt Q06546 1-454); conditions: protein: recombinant; tags: N-terminal GST; dsDNA, one strand shown
T3 sequence: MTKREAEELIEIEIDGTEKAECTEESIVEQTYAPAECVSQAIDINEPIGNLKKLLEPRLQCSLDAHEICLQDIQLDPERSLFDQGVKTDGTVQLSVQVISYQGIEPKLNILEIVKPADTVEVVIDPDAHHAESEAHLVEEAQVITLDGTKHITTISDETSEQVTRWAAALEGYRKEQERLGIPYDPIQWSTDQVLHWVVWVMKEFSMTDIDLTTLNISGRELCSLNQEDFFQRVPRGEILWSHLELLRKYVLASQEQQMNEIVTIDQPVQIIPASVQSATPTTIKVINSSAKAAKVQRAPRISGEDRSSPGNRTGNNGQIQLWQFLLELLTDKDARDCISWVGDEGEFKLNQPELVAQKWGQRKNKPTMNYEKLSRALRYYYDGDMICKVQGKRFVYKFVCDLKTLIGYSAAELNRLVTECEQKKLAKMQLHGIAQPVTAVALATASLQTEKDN
Method in brief: as §1

[4] = molecular target: T4, ERG (Homo sapiens, UniProt P11308 1-479); conditions: protein: recombinant; tags: N-terminal GST; dsDNA, one strand shown
T4 sequence: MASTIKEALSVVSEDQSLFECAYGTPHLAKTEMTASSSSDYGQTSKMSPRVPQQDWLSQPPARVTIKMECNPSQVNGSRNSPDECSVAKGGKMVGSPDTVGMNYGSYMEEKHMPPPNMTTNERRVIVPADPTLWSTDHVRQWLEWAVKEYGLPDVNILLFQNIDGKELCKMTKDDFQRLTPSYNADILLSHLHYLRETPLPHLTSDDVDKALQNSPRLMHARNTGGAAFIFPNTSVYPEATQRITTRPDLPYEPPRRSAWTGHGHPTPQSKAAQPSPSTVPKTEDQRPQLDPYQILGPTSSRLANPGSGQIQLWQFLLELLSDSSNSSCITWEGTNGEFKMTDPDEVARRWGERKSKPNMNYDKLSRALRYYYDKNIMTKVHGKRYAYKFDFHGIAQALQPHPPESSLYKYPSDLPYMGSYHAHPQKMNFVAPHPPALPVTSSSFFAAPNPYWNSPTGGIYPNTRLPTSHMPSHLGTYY
Method in brief: as §1

[5] = molecular target: ELF1 (Homo sapiens, UniProt P32519 1-619); conditions: protein: recombinant; tags: N-terminal GST; dsDNA, one strand shown
Method in brief: as §1

[6] = molecular target: T5, EHF (Homo sapiens, UniProt Q9NZC4 1-300); conditions: protein: recombinant; tags: N-terminal GST; dsDNA, one strand shown
T5 sequence: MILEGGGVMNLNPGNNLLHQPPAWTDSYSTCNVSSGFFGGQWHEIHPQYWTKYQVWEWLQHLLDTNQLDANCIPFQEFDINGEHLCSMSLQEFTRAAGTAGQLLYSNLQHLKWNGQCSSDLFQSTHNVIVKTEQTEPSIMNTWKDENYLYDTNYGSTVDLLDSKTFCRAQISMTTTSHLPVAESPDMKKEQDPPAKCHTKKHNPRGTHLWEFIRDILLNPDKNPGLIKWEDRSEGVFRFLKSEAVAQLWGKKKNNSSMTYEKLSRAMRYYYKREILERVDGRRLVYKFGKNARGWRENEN
Method in brief: as §1

[7] = molecular target: SPI1 (Homo sapiens, UniProt P17947 1-270); conditions: protein: recombinant; tags: N-terminal GST; dsDNA, one strand shown
Method in brief: as §1

[8] = molecular target: SPIB (Homo sapiens, UniProt Q01892 1-262); conditions: protein: recombinant; tags: N-terminal GST; dsDNA, one strand shown
Method in brief: as §1

[9] = molecular target: T6, ELK3 (Homo sapiens, UniProt P41970 1-407); conditions: protein: recombinant; tags: N-terminal GST; dsDNA, one strand shown
T6 sequence: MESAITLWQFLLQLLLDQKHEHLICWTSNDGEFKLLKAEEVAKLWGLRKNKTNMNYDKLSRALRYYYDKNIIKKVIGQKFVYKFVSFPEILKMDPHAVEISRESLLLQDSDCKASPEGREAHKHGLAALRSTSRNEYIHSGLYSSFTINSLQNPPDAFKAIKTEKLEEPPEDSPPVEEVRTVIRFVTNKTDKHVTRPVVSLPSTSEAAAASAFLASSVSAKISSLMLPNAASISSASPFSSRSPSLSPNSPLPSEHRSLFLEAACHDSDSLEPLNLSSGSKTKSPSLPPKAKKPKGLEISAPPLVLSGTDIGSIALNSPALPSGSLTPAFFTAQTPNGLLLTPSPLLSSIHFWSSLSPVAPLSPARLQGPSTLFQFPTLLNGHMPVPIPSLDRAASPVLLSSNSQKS
Method in brief: as §1

[10] = molecular target: T7, FEV (Homo sapiens, UniProt Q99581 1-238); conditions: protein: recombinant; tags: N-terminal GST; dsDNA, one strand shown
T7 sequence: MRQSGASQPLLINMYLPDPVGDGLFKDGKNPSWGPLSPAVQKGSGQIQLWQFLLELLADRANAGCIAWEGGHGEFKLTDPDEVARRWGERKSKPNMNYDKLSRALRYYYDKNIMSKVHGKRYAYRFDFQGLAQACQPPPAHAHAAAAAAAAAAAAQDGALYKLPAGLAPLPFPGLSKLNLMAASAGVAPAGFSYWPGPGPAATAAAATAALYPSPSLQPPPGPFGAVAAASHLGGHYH
Method in brief: as §1

[11] = molecular target: ETV5 (Homo sapiens, UniProt P41161 1-510); conditions: protein: recombinant; tags: N-terminal GST; dsDNA, one strand shown
Method in brief: as §1

[12] = molecular target: HSF1 (Homo sapiens, UniProt Q00613 1-529); conditions: protein: recombinant; tags: N-terminal GST; chain copies: 3; dsDNA, one strand shown
Method in brief: as §1

[13] = molecular target: T8, SPIC (Homo sapiens, UniProt Q8N5J4 1-248); conditions: protein: recombinant; tags: N-terminal GST; dsDNA, one strand shown
T8 sequence: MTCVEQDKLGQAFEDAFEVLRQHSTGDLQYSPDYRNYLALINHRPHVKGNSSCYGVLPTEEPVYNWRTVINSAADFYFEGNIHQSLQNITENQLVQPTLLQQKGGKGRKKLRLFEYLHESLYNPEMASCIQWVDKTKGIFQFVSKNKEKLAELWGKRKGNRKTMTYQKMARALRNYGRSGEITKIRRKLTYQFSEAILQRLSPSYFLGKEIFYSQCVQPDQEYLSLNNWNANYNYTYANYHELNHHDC
Method in brief: as §1

[14] = molecular target: ELF4 (Homo sapiens, UniProt Q99607 1-663); conditions: protein: recombinant; tags: N-terminal GST; dsDNA, one strand shown
Method in brief: as §1

[15] = molecular target: T9, ELK4 (Homo sapiens, UniProt P28324-2 1-405); conditions: protein: recombinant; tags: N-terminal GST; dsDNA, one strand shown
T9 sequence: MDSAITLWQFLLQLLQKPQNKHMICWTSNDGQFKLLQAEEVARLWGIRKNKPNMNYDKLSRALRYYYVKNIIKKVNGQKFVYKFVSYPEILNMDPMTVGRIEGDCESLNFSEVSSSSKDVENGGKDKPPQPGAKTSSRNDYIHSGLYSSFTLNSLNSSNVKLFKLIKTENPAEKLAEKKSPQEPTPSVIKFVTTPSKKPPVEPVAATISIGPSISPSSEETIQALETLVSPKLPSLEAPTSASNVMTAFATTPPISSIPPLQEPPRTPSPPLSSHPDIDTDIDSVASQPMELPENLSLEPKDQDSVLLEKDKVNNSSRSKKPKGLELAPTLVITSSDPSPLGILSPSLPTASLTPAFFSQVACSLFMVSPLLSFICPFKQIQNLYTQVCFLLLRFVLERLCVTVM
Method in brief: as §1

[16] = molecular target: T10, ETV2 (Homo sapiens, UniProt O00321 1-342); conditions: protein: recombinant; tags: N-terminal GST; dsDNA, one strand shown
T10 sequence: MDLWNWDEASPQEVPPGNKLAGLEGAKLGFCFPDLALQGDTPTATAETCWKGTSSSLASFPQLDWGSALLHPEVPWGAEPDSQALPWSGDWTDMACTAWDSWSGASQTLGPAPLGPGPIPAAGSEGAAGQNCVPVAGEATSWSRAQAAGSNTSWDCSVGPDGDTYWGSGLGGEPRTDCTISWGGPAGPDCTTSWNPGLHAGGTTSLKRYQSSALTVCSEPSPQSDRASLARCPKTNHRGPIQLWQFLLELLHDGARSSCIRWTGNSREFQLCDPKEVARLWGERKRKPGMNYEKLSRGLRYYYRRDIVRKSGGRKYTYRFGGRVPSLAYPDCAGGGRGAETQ
Method in brief: as §1

[17] = molecular target: T11, ELF3 (Homo sapiens, UniProt P78545 1-371); conditions: protein: recombinant; tags: N-terminal GST; dsDNA, one strand shown
T11 sequence: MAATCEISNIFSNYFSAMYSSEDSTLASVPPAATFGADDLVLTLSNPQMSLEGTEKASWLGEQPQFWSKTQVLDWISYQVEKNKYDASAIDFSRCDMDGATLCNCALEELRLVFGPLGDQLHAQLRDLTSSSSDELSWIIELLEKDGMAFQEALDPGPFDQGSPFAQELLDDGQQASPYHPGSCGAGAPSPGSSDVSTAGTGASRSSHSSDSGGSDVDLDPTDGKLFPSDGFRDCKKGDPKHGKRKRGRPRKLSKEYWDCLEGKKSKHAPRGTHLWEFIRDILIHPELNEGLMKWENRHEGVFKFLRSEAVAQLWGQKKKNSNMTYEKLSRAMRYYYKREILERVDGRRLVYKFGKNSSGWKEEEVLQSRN
Method in brief: as §1

[18] = molecular target: CRX (Homo sapiens, UniProt O43186 1-299); conditions: protein: recombinant; tags: N-terminal GST; dsDNA, one strand shown
Method in brief: as §1

[19] = molecular target: ETV1 (Homo sapiens, UniProt P50549 1-477); conditions: protein: recombinant; tags: N-terminal GST; dsDNA, one strand shown
Method in brief: as §1

Sequence of ELF1 (P32519 whole entry): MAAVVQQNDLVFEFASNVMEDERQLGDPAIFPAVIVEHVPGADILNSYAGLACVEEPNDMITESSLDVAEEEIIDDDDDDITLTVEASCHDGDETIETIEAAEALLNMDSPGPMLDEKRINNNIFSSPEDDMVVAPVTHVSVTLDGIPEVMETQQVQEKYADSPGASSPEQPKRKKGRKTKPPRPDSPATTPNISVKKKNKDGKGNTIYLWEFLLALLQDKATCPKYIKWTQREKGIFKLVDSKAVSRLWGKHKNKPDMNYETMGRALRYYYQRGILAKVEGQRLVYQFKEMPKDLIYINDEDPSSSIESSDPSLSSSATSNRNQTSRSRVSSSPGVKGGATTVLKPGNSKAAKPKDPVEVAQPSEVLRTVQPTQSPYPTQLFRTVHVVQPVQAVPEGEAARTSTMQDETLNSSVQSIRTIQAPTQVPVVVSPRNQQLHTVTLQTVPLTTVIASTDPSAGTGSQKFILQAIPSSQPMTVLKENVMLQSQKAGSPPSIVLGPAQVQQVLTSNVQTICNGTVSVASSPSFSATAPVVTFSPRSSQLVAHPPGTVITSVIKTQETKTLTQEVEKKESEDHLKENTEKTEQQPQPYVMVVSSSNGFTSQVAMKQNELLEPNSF
Sequence of SPIB (Q01892 whole entry): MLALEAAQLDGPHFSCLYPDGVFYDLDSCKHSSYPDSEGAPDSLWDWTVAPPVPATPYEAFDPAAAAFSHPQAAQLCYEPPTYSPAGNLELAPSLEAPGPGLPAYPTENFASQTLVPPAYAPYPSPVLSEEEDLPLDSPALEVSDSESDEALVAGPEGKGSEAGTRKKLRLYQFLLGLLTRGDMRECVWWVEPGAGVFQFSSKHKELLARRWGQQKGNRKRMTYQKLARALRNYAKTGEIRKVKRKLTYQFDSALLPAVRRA
Sequence of ELF4 (Q99607 whole entry): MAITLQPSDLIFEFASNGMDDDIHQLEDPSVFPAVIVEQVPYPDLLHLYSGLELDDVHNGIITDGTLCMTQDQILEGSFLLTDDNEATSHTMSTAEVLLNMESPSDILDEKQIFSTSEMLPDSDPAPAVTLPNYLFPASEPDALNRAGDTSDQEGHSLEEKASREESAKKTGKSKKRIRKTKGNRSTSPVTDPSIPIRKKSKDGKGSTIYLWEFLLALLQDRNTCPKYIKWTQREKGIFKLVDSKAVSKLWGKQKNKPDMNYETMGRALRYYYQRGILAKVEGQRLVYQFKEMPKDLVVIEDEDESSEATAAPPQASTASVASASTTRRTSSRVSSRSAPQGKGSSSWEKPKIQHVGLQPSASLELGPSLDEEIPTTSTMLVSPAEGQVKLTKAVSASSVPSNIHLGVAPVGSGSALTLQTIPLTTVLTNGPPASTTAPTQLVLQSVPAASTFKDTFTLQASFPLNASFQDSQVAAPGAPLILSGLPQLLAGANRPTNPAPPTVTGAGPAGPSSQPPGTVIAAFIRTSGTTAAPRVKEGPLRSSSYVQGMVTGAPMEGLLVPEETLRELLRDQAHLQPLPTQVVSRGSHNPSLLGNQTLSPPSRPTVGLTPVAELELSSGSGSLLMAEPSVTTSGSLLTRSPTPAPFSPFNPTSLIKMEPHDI
Sequence of CRX (O43186 whole entry): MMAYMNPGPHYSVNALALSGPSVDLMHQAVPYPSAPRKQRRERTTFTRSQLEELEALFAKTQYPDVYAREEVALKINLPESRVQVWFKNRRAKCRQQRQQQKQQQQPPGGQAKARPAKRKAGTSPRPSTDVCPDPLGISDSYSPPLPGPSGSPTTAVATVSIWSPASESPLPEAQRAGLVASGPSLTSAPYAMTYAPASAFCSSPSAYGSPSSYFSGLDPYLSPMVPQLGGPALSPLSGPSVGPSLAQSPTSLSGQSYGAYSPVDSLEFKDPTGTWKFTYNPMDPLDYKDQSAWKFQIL
Sequence of HSF1 (Q00613 whole entry): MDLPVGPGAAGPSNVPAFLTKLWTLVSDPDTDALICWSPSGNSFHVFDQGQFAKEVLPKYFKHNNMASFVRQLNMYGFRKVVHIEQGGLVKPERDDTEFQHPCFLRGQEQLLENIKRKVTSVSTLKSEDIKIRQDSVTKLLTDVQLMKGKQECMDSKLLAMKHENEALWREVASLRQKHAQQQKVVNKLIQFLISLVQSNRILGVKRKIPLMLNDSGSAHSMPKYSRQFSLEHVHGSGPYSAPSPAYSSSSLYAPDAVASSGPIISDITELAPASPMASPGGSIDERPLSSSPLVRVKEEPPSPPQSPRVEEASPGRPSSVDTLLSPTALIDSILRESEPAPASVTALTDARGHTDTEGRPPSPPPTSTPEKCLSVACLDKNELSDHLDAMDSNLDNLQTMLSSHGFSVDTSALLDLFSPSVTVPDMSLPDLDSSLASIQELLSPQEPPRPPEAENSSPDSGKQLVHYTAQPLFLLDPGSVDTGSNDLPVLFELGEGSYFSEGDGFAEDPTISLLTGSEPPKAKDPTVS
Sequence of ETV5 (P41161 whole entry): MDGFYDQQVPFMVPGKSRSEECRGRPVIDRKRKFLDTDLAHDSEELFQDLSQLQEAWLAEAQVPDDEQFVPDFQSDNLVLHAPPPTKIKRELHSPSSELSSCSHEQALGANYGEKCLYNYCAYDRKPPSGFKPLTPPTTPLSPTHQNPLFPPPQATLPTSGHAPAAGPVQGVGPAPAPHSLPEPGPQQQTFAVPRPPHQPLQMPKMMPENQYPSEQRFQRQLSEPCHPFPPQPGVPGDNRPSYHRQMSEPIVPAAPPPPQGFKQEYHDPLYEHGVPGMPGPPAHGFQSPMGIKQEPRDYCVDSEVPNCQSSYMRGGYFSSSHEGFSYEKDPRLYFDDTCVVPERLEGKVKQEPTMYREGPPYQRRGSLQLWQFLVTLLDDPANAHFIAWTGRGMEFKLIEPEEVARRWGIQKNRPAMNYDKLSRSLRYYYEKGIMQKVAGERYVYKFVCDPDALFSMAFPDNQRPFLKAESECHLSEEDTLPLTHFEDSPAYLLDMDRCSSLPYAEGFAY
Sequence of ETV1 (P50549 whole entry): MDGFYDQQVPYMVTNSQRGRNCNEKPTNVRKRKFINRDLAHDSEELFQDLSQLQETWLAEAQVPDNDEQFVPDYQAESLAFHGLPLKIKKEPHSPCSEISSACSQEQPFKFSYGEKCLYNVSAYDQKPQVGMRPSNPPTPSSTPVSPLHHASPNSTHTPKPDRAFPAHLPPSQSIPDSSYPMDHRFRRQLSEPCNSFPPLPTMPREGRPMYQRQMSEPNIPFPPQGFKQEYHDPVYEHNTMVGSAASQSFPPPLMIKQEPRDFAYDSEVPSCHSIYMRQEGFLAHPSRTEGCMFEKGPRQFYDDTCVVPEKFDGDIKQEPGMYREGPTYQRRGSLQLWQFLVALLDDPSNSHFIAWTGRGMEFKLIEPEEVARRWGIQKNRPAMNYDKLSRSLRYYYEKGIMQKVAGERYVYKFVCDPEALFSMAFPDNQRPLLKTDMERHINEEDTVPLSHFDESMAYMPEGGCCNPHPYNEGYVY

Sequence: CCAATA
- binding signal [1]: 1.24 fold enrichment (6-mer frequency, TF over GST control)
- binding signal [2]: 1.17 fold enrichment (6-mer frequency, TF over GST control)
- binding signal [3]: 1.25 fold enrichment (6-mer frequency, TF over GST control)
- binding signal [4]: 1.26 fold enrichment (6-mer frequency, TF over GST control)
- binding signal [5]: 1.25 fold enrichment (6-mer frequency, TF over GST control)
- binding signal [6]: 1.25 fold enrichment (6-mer frequency, TF over GST control)
- binding signal [7]: 1.2 fold enrichment (6-mer frequency, TF over GST control)
- binding signal [8]: 1.24 fold enrichment (6-mer frequency, TF over GST control)
- binding signal [9]: 1.28 fold enrichment (6-mer frequency, TF over GST control)
- binding signal [10]: 1.19 fold enrichment (6-mer frequency, TF over GST control)
- binding signal [11]: 1.29 fold enrichment (6-mer frequency, TF over GST control)
- binding signal [12]: 1.12 fold enrichment (6-mer frequency, TF over GST control)
- binding signal [13]: 1.18 fold enrichment (6-mer frequency, TF over GST control)
- binding signal [14]: 1.29 fold enrichment (6-mer frequency, TF over GST control)
- binding signal [15]: 1.23 fold enrichment (6-mer frequency, TF over GST control)
- binding signal [16]: 1.09 fold enrichment (6-mer frequency, TF over GST control)
- binding signal [17]: 1.25 fold enrichment (6-mer frequency, TF over GST control)
- binding signal [18]: 1.22 fold enrichment (6-mer frequency, TF over GST control)
- binding signal [19]: 1.21 fold enrichment (6-mer frequency, TF over GST control)
